Only some compounds are listed: those with a hit (about 1% of all), similar ones and a draw of the others.
HUVEC tox TNFa: cytotoxicity in TNFa-stimulated HUVEC, primary screen, cytotoxicity control for VCAM1 expression modulator project, imaging, Hoechst nuclei count; HUVEC TNFalpha-stimulated, Hoechst cell count; cell count reduction, % at 2 µM; 0.17% of 93,000 active; AID 848, 2007;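 active means cell count reduction exceeding the screen mean by over 5 SD, scaled to untreated wells per plate, cut at about 78% in these data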;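 further: cells counted after 24 h of TNF alpha exposure following the 1 h pretreatment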
VCAM1 TNFa inh: inhibitors of TNFa-induced VCAM1 expression, primary screen, imaging, HUVEC, TNFa stimulus, immunofluorescence. 0.48% of 95,000 active. inhibition, % at 2 µM. HUVEC TNFa-induced VCAM-1 immunofluorescence, high-content imaging. AID 802, 2007;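 active means inhibition above the batch mean plus 3 SD, with images confirmed as a hit by eye, cut at about 37% in these data; inconclusive means inhibition above that limit but hit not confirmed in images; inactive means inhibition not above that limit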;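 further: 0% = TNF-stimulated DMSO wells and 100% = unstimulated control wells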
F-actin modifier: modifiers of F-actin cytoskeleton organization, primary screen, imaging, HUVEC, phalloidin staining, high-content imaging. 0.18% of 91,000 active. inhibition, % at 2 µM. HUVEC TNFa F-actin phalloidin imaging;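 active means inhibition above the batch mean plus 3 SD and confirmed as a hit by visual image inspection, cut at about 30% in these data, passing the limit was not always enough; inconclusive means above the inhibition threshold but rejected on visual inspection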
E-sel TNF inh: E-selectin induction blockers in HUVEC – imaging, immunofluorescence, high content, primary screen; inhibition, % at 2 µM; 0.71% of 120,000 active; AID 1246, 2008; HUVEC TNFa-induced E-selectin immunofluorescence;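 active means inhibition above the batch mean plus 3 SD, and confirmed as a hit on visual image review, cut at about 43% in these data; inconclusive means passes the inhibition cutoff but fails visual image review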;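 further: 0% = TNF-stimulated DMSO wells and 100% = unstimulated control wells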
* = called active by the depositor; ? = inconclusive; . = no result shown.

SMILES	HUVEC tox TNFa	VCAM1 TNFa inh	F-actin modifier	E-sel TNF inh
C/C(=N\NC(=O)c1cccc(C)c1)c1ccc(N2CCOCC2)cc1	1.6	-9.1	-12.7	99.8*
C1=C(c2ccc(-c3ccccc3)cc2)Nc2ncnn2C1c1ccco1 (stereo unspecified)	0.8	-2.2	1.6	64.5*
N#Cc1ccc(-n2c(-c3ccccc3)nnc2-c2ccccc2)cc1C#N	-36.6	-53.8	13.2	15.3
Cc1c(NC(=O)c2c(F)cccc2F)c(=O)n(-c2ccccc2)n1C	-8.8	8.2	1.3	30.5
CCOC(=O)c1c(NC(=O)C(C)N2CCN(C(=O)c3ccco3)CC2)sc2c1CCCC2 (stereo unspecified)	-3.6	24.0	0.2	18.7
COc1ccc(C(c2nnnn2Cc2ccccc2)N2CCN(c3nc4ccccc4s3)CC2)cc1 (stereo unspecified)	.	.	.	68.9*
CCOC(=O)c1sc(=N)n(-c2ccc(OC)cc2)c1C	0.8	4.1	18.0	64.2*
COC(=O)c1nnn(-c2ccc(Cl)c(Cl)c2)c1C(=O)OC	.	.	.	73.3*
CCOC(=O)C1C(=O)CC(C)(O)C(C(=O)OCC)C1c1ccc(OC)cc1 (stereo unspecified)	28.4	18.5	-26.5	.
Cc1cc2ccccn2c1C(=O)Nc1cccc(Cl)c1	.	.	.	-11.3
CC(=O)NNc1nc2ccccc2s1	-3.1	-11.7	2.1	.
O=C(N/N=C1/CCS(=O)(=O)c2ccc(F)cc21)c1ccccn1	.	.	.	81.3*
Cc1cc(NC(=O)CSc2nnnn2C)n(-c2ccccc2)n1	-52.0	-6.3	34.6*	13.7
COc1ccc(NC(=O)/C(Cl)=C(/Cl)S(=O)Cc2ccccc2)cn1 (stereo unspecified)	99.2*	87.8*	8.3	.
CC(C)(C)C1=CC(=O)C(=O)C(C(C)(C)C)=C1	.	.	.	89.0*
CCCCSc1nc(C)cc(SCC(=O)N/N=C/c2cccc(OC)c2O)n1	41.5	44.1*	31.0	-16.7
Cn1nnnc1SCC(=O)Nc1cc(C(C)(C)C)nn1-c1ccccc1	-3.8	11.6	-63.4	.
O=C(CN(CCO)c1ccccc1)Nc1ccc(Cl)c(S(=O)(=O)N2CCOCC2)c1	.	.	.	1.3
COc1ccc(/C=C/C(=O)Nc2ccc(OC)nc2)cc1	.	.	.	-7.2
CN(C)c1ccc(NC(=S)NC(=O)/C=C/c2ccc(Cl)cc2)cc1	-8.1	-2.4	-13.2	87.3*
Cc1cc(C(F)F)nn1CC(=O)Nc1cc([N+](=O)[O-])ccc1F	.	.	.	18.7
CN(Cc1ccccc1)C(=O)c1ccccc1Br	.	.	.	-23.9
CS(=O)(=O)c1ccc(S(=O)CC(=O)OCc2ccccc2)c([N+](=O)[O-])c1 (stereo unspecified)	.	.	.	100.0*
Cc1cc(OCC(=O)Nc2ccncc2)c(C)cc1Br	-22.7	-3.1	15.4	66.4*
O=C(CSc1nnc(-c2cccs2)n1-c1ccccc1)N1CCCC1	87.9*	59.3	-44.5	20.6
SMILES	HUVEC tox TNFa	VCAM1 TNFa inh	F-actin modifier	E-sel TNF inh
O=C(NC1CC1)c1ccc(S(=O)(=O)NC2CCCCCC2)cc1	-13.7	11.3	30.3	-14.3
COCCn1c(SCC(=O)c2ccc(Cl)cc2)nnc1C(C)C	-13.1	-1.3	54.5	70.9*
Cc1cc(C)cc(OCC(=O)Nc2nonc2NC(=O)COc2cc(C)cc(C)c2)c1	75.6	77.8*	-31.6	-10.6
COc1cc(NC(=O)COc2ccc(Cl)cc2)ccc1-c1cc2ccccc2oc1=O	.	.	.	0.5
O=C(CNc1ccc(C(F)(F)F)cc1[N+](=O)[O-])OCC(=O)c1ccccc1	-43.1	18.7	-4.6	16.9
CCOC(=O)c1ccc(NC(=S)NCCc2ccccc2)cc1	.	-33.2	-7.3	10.6
Cc1csc(NC(=O)CCN2C(=O)c3ccccc3S2(=O)=O)n1	-0.5	22.5	-4.6	4.6
CCCCCC1=CCC/C1=N\NC(=O)c1ccc2c(c1)OCO2	.	.	.	-64.3
COc1ccc(Cn2nnnc2C(c2cccs2)N2CCCCCC2)cc1 (stereo unspecified)	23.9	-1.4	-9.4	-26.5
COCCNC(=O)C(c1cccs1)N(Cc1cccs1)C(=O)Cn1nnc2ccccc21 (stereo unspecified)	-0.4	-10.5	32.3*	9.1
CCOc1ccc(-n2cc(C(=O)NCc3ccco3)c3cc(OC)c(OC)cc3c2=O)cc1	-16.1	-4.3	63.3*	.
COc1ccc(-n2nnnc2-c2cnc(N3CCCC3)nc2C(F)(F)F)cc1	-7.7	-0.9	6.2	100.0*
Oc1ccc(N2CCN(c3ncnc4sc(-c5ccccc5)cc34)CC2)cc1	.	.	.	99.9*
COc1ccc(CCCC(=O)Nc2ccc(F)cc2)cc1	.	.	.	-12.0

Screening data as filed in PubChem BioAssay.
